Screening data: PubChem BioAssay, National Center for Advancing Translational Sciences (NCATS)
This excerpt belongs to a sample that is enriched for hits.
HT1080 IDH1KD tx – HT-1080 IDH1 knockdown cell toxicity (counter line) | HT-1080 IDH1 knockdown viability, ATP luminescence, 48 h | Potency, µM (titrated, usually from 46.1 µM), for the others: top-dose activity, negative = toxicity, actives largely listed as cytotoxic | 2% of 360,000 active;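 also: potency is read from the fitted curve at half-maximal effect; 0% = DMSO wells and -100% = cell-free medium wells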
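IDH1KD HT-1080 cells, 750/well, RPMI + 5% FBS; compound pinned after 2 h settling; 48 h, 37 °C; CellTiter-Glo luminescence; % activity normalised to DMSO and no-cell wells; curves fitted, classed by r2 and efficacy.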
IL1B secr inh – blocks inflammasome-driven IL-1 beta release; THP-1 LPS/ATP IL-1B secretion, AlphaLISA, 16 h; active compounds read low; activity change, % at 57.5 µM; 4.7% of 360,000 active; in the data active = activity change below about -50%; inconclusive = mostly about -30% to -49%
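THP-1 cells pretreated 1 hr with compounds (up to 57.5 uM final), then stimulated with LPS (250 ng/mL final) plus ATP (1.25 mM final); secreted IL-1B measured by AlphaLISA after 16 hr, decreased signal indicating inhibition.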
TDP1 cell CPT – DT40-hTDP1 cell growth loss with CPT. chicken DT40 Tdp1-/-;hTDP1 cells + 20 nM CPT, ATP luminescence, 48 h. Potency, µM (titrated, usually from 46.2 µM), for the others: top-dose activity change, negative = growth inhibition, hits mostly inhibitors. 12% of 420,000 active; also: potency is read from the fitted curve at half-maximal effect; nearly all actives have a fitted effect of over 55% in size
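Chicken DT40 Tdp1-/- cells complemented with human TDP1, 400 cells/well, exposed to compounds plus 20 nM camptothecin for at least 48 h at 37 C; viability read as ATP content by CellTiter-Glo luminescence.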
12-LOX inh – ALOX12 (human) lipoxygenase inhibition; AID 1671190; purified 12hLO, xylenol orange hydroperoxide absorbance; 1.1% of 580,000 active; Potency, µM (series often up to 108 µM), inactives show at the highest dose activity change, negative = inhibition, most hits filed as inhibitors; P18054; also: potency is read from the fitted curve at half-maximal effect
Target sequence (P18054 whole entry, looked up): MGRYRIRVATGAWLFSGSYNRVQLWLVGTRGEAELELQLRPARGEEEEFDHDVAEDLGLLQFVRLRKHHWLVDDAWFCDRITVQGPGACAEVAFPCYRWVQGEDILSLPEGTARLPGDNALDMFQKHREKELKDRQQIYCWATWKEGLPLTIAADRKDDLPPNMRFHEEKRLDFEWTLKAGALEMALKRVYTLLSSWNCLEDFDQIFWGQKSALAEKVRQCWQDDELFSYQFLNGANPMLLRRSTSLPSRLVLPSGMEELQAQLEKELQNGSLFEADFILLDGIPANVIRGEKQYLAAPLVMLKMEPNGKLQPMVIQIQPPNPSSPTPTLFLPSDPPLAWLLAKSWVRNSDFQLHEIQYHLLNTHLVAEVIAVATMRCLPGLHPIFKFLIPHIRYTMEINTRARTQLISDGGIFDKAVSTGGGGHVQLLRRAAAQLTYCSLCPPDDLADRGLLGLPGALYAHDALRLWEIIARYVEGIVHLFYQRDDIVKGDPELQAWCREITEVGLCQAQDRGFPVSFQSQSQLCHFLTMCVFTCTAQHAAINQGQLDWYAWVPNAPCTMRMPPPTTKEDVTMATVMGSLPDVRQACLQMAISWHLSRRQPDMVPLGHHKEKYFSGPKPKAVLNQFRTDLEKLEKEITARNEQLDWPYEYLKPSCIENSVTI
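Purified human 12hLO (150 nM final) in 25 mM Hepes, 0.01% Triton X-100, pH 7.0 was preincubated 15 min at room temperature with compound. Then 40 uM arachidonic acid was added, 30 min. Hydroperoxide was read by Fe-XO absorbance ratio 573/405 nm.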
HT1080NT lethal – kills 2HG-producing HT-1080-NT fibrosarcoma cells. Potency, µM (highest dose often 46.1 µM), inactives show top-dose activity, negative = less viability, usual class: cytotoxic. HT-1080-NT fibrosarcoma viability, CellTiter-Glo ATP luminescence, 48 h. 1.6% of 360,000 active;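 also: NT is the 2HG producing partner of a matched IDH1 knockdown line; potency is read from the fitted curve at half-maximal effect; 0% = DMSO-treated cells and -100% = media-only wells without cells; nearly all actives have a fitted effect of over 55% in size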
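750 cells/well, RPMI + 5% FBS; 2 h settle, compound pin-transfer, 48 h at 37 degrees C. CellTiter-Glo 10 min RT, luminescence. Normalized to DMSO and media-only wells.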
DT40 TDP1 no CPT – qHTS for Inhibitors of human tyrosyl-DNA phosphodiesterase 1 (TDP1): qHTS in cells in absence of CPT | DT40 Tdp1-/- hTDP1 cells, no CPT, ATP luminescence, 48 h | AID 686978, 2013 | Potency, µM (highest dose often 46.2 µM), inactives show top-dose activity change, negative = growth inhibition, usual class: inhibitors | 15% of 420,000 active; also: potency is read from the fitted curve at half-maximal effect; nearly all actives have a fitted effect of over 55% in size
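Growth of hTDP1-complemented DT40 Tdp1-knockout cells is measured by ATP luminescence after at least 48 hr compound exposure at 37 °C, with DMSO substituting for the 20 nM CPT used in the parallel screen.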
The depositor's hits bear a star; i = inactive; ? = inconclusive; · = no result shown; ! = not confirmed by another sample; [ ] = another dose, or the depositor's remark. Unless noted, calls follow the shape of the dose curve; as a rule, active = well fitted curve in the direction sought with a large enough effect; inconclusive = small, poorly fitted or top-dose-only effect, or another doubt; inactive = no such curve, though single readings can be large; an effect the other way counts as inactive or inconclusive. Unless noted, % is scaled to controls: 0 for no effect and ±100 for the full control effect.

SMILES	HT1080 IDH1KD tx	IL1B secr inh	TDP1 cell CPT	12-LOX inh	HT1080NT lethal	DT40 TDP1 no CPT
Cc1cc(C(=O)N2CCCC(C)(C(=O)NS(=O)(=O)C3CC3)C2)nn1C(C)(C)C (stereo not drawn)	25.0%	26.0	?	-21.0%	22.4%	2.91µM*
C(/CCc1ccccc1)=N\Nc1nc2ccccc2[nH]1	?	19.9	?	?	?	18.4µM*
O=C1CS(=O)(=O)C2(C(=O)N(Cc3ccccc3)c3ccccc32)N1c1ccc(F)c(Cl)c1 (stereo not drawn)	·	·	-29.2%	-10.5%	·	?
Cn1c2ccccc2c(=O)c2cc(NCCCN3CCOCC3)ccc21	-2.8%	?	?	1.0%	-2.5%	?
CC12CCC(=O)N1C(C(=O)Nc1ccc(Cl)c(S(=O)(=O)N3CCCCC3)c1)CS2 (stereo not drawn)	-1.2%	5.3	?	-15.4%	3.9%	?
COc1cccc(NC(=O)CN(C)C(=O)c2ccc3c(c2)CC(c2ccccc2)OC3=O)c1 (stereo not drawn)	2.8%	-10.0	?	-27.9%	-23.0%	?
O=C(c1ccccc1F)N1CCC2(CC1)C(=NC1CCCC1)NC(=O)N2c1cc(F)cc(F)c1	·	·	·	57.5%	·	·
Clc1cccc(OCCOCCN2CCNCC2)c1Cl	-26.0%	-21.9	-18.2%	?	-19.1%	23.1µM*
Cc1ccc(C)c(NC(=S)NC(NC(=O)N(C)C)C(Cl)(Cl)Cl)c1 (stereo not drawn)	8.8%[9.24 µM]	9.7	-0.5%	?	7.9%	-17.8%
Clc1ccc(/C=N/Nc2nc(Cl)nc3ccccc23)cc1	-7.8%	15.2	?	0.0%	-8.4%	?
CCC1CCc2sc(C(=O)NC3CCCC3)cc2C1 (stereo not drawn)	·	·	·	-2.8%	·	·
Cc1ccc(S(=O)(=O)N(C)C)cc1NC(=O)c1cc(-c2ccncc2)nc2ccccc12	-1.8%	-10.4	?	0.0%	-2.4%	4.11µM*
COc1ccc2c(c1)CCc1c(C(=O)Nc3ccn(Cc4ccc(C)cc4)n3)noc1-2	-7.9%	-8.8	-29.1%	-15.8%	-29.4%[9.24 µM]	?
O=C(COc1cccc(C(F)(F)F)c1)NCC(c1ccco1)N1CCCC1 (stereo not drawn)	-11.3%	-23.3	-9.8%	-24.7%	-1.2%	?
COc1ccc(CNC(=O)Cc2csc3nc(-c4ccc(C)cc4)cn23)cc1	·	·	-24.4%	-12.2%	·	-21.7%
O=C(O)C(Cc1c[nH]c2ccccc12)NS(=O)(=O)c1ccc(Cl)c(C(F)(F)F)c1 (stereo not drawn)	6.2%	22.1	0.0%	39.8µM*	6.1%	0.2%
C=CCNCCOc1ccc(C)cc1[N+](=O)[O-]	-3.7%	-20.8	-2.5%	-29.5%	0.0%	6.7%
CCN=C1S/C(=C\c2ccc(OCC)c(OC)c2)C(=O)N1CC	-16.9%	-50.9*	?	-9.5%	-2.8%	20.6µM*
Cc1ccc(-c2nc(CNC(=O)C3(N)CCC3)[nH]c2-c2ccccn2)cc1	·	·	·	-28.4%	·	·
O=C(COc1ccc(Cl)cc1)N/N=C/c1cccc2cccnc12	?	i	?	1.9%	-20.2%	18.4µM*
CCOc1ccc(C(=O)NCC(c2ccc(Cl)cc2)N2CCCCC2)cc1 (stereo not drawn)	·	·	7.31µM*	9.3%	·	9.2µM*
CCOCCCNC(=O)c1cc(Sc2ccc(C)cc2)nc2ccccc12	-14.3%	?	-20.3%	-7.2%	-4.3%	?
O=C(CCNC(=O)c1ccc(Br)cc1)Nc1cccc(S(=O)(=O)N2CCCCCC2)c1	-7.0%	-17.9	13µM*	-11.5%	1.1%	?
COc1ccc(S(=O)(=O)Nc2cc3c(cc2NCc2ccccc2)n(C)c(=O)n3C)cc1OC	·	·	?	?	·	20.6µM*
CCc1ccc(OCCCOc2ccccc2/C=N/NC(=O)c2cccc(Cl)c2)cc1	·	·	·	-2.8%	·	·
